Bioassay records (PubChem)
NPR1 activator: GC-A (human) enzyme activation | P16066 | HEK293 GC-A cells, cGMP TR-FRET, EC30 ANP; 0% at EC30 ANP, 100% saturating ANP | activation, % at 10 µM | 370,000 tested, 0.14% active; in the data active = activation above about 40%
Target sequence (P16066 whole entry, looked up): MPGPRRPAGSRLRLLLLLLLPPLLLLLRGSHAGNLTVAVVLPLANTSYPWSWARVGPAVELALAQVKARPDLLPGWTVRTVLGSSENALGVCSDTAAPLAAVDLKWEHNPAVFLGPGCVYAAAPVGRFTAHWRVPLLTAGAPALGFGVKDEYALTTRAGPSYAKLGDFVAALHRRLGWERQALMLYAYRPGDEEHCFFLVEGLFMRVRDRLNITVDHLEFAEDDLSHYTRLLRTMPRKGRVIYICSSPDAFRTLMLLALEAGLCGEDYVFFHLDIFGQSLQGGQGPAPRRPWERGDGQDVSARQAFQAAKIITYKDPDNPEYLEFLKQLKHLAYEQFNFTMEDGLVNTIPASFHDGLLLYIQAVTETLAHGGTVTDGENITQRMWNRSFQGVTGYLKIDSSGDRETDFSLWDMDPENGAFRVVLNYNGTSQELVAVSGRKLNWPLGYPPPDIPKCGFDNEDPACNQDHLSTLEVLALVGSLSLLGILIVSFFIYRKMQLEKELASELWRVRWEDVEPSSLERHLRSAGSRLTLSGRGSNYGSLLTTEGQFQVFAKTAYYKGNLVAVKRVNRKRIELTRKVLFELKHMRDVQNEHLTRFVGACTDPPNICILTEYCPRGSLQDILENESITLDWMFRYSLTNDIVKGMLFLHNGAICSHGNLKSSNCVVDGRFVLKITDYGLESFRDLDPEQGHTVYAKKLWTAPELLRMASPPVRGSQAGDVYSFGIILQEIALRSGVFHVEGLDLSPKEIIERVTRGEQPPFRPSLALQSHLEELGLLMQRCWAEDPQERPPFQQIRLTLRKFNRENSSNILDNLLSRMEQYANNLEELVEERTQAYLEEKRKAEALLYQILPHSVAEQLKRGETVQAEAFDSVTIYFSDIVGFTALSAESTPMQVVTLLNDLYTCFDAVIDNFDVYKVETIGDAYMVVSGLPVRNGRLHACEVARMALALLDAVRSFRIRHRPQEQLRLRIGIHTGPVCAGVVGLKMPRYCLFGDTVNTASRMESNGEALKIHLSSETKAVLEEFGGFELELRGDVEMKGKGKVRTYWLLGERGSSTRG
Neddylation inh: inhibitors of human cullin neddylation | AID 651699 | inhibition, % at 25 µM | TR-FRET cullin neddylation, biochemical | 360,000 tested, 0.58% active; in the data active = inhibition above about 36%
PfG6PD inh: PfG6PD (Plasmodium falciparum) enzyme inhibition; 350,000 tested, 0.78% active; PfGluPho enzyme, NADPH resazurin-diaphorase fluorescence; inhibition, % at 20 µM; AID 504690;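 active = inhibition reaching at least a set limit at 20 µM in the primary screen, cut at about 59% in these data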
GC-B act: GC-B (human) receptor activation; 370,000 tested, 0.11% active; HEK293-GC-B cells, CNP EC30, cGMP TR-FRET; 0% at EC30 CNP, 100% saturating CNP; P20594; activation, % at 10 µM;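 active = activation at 10 µM reaching about 35% in either raw or pattern-adjusted values, limit read from the data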
APOBEC3A inh: human APOBEC3A DNA deaminase inhibition; 330,000 tested, 0.41% active; recombinant A3A, FAM/TAMRA ssDNA deamination fluorescence; inhibition, % at 20 µM;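 active = at least 40% inhibition at 20 µM here, with at most 30% in a related deaminase screen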
APOBEC3G inh: blocks human APOBEC3G single-stranded DNA deamination | Q9HC16 | recombinant A3G, ssDNA deamination FAM/TAMRA fluorescence | inhibition, % at 20 µM | 330,000 tested, 0.28% active;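 active = inhibition of at least 40% at 20 µM, with no more than 30% in the related APOBEC3A deaminase screen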
PfGluPho conf: PfG6PD inhibition, single-dose confirmed. inhibition, % at 20 µM. recombinant PfGluPho, NADPH-diaphorase-resazurin fluorescence. shares compounds with PfG6PD inh. 2,400 tested, 34% active;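 active = inhibition of at least 50% at 20 µM in any single replicate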
Diaph ctr 10uM: diaphorase inhibition or oxidation at 10 uM NADPH; shares compounds with PfG6PD inh; diaphorase-coupled resazurin reduction, fluorescence, NADPH 10 uM; inhibition, % at 20 µM; 820 tested, 39% active; AID 504862;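 active = average inhibition reaching 50% or more with the compound at 20 µM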;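 also: resorufin red fluorescence formed as diaphorase reduces resazurin using NADPH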
Diaph ctr 30uM: counter-screen for P. falciparum G6PD inhibitors: diaphorase inhibitors, oxidizers; shares compounds with PfG6PD inh; Diaphorase/resazurin coupled assay, resorufin fluorescence, 30 uM NADPH; inhibition, % at 20 µM; 820 tested, 29% active; AID 504863;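 active = inhibition averaging 50% or more, tested at 20 µM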
Numbers stand for hits; - = inactive; . = not tested or not shown. The list is not random: actives were taken first. Their share in the collection is about 2%.

SMILES	NPR1 activator	Neddylation inh	PfG6PD inh	GC-B act	APOBEC3A inh	APOBEC3G inh	PfGluPho conf	others
COC(=O)C1CN(C2CCCC2)CCS(=O)(=O)N1Cc1ccc(OC)cc1 (stereo unspecified)	-	.	.	-	.	.	.
Clc1ccc(Nc2ncnc3c2cnn3-c2ccccc2)cc1	-	.	111	-	-	-	-
O=C(c1ccc(Cl)c(Cl)c1)N1CCC(Oc2cccnc2)CC1	-	.	.	-	.	.	.
CCCCC(=O)N/N=C/c1ccc(Sc2cccc3cccnc23)o1	-	-	68.1	-	-	-	-
COc1cc(OC)c(OC)cc1/C=C/c1ccnc2ccccc12	-	-	87	-	.	.	-
CCOC(=O)c1c(C)[nH]c(C)c1C(=O)COC(=O)/C=C/c1ccco1	-	-	82	-	-	-	67	Diaph ctr 10uM=74;Diaph ctr 30uM=57
C[n+]1c2cc(N)ccc2cc2ccc(N)cc21	-	-	78	-	.	.	-
CCSc1nnc(NC(=O)c2ccccc2)s1	-	-	62	-	-	-	-
COc1ccccc1NC(=S)OC1CCC12CCC(c1ccccc1)CC2 (stereo unspecified)	-	.	.	-	.	.	.
O=S1(=O)C=CCN1Cc1cn(Cc2ccccc2)nn1	-	.	.	-	.	.	.
CCOC(=O)c1ccc(NC(=O)c2cc3ccccc3o2)cc1	-	-	67.2	-	-	-	-
COc1ccc(-n2c(C)cc(C(=O)CSc3nnc(-c4ccoc4C)n3C)c2C)cc1	-	-	67	-	-	-	-
Cc1ccc(C)c(CSC2=NCCN2S(=O)(=O)c2ccccc2)c1	-	-	61.9	-	-	-	-
COc1ccc(OC)c(NCc2nnc(-c3ccccc3)o2)c1	-	-	-	-	-	-	.
CCOC(=O)Cc1csc(NC(=O)/C=C/c2ccco2)n1	-	-	-	-	-	-	.
Cc1ccc(-n2c(N)c(C(=O)NCc3cccnc3)sc2=S)cc1	-	-	68	-	-	-	-
CC(C)C[C@H]1COc2cc(Br)ccc2S(=O)(=O)N1Cc1cn(Cc2ccc(C(F)(F)F)cc2)nn1	-	.	.	-	.	.	.
On1onc2c3cc(-c4ccccc4)nc3ccc21	-	-	89.6	-	-	-	-
Cc1cc(C)c(S(=O)(=O)Nc2ccc3c4c(cccc24)CC3)c(C)c1	-	-	90.5	-	-	-	-
CN1CCc2c(sc3c2c(=O)n(-c2ccccc2)c2nnc(SCc4ccccc4)n32)C1	-	-	60	-	-	-	-
Cc1ccc(C(=O)N/C(=C\c2ccc(-c3cccc([N+](=O)[O-])c3)o2)C(=O)NCCCN(C)C)cc1	-	-	-	-	-	-	.
CCOc1cc(OCC)cc(C(=O)N2CCC[C@@H]2C(=O)N2CCC[C@@H]2C(=O)NCc2cccc(OC)c2)c1	-	.	.	-	.	.	.
OCCCN1CCC2(CCC(c3ccccc3)CC2)C1 (stereo unspecified)	-	.	.	-	.	.	.
CCN(CC)C(=O)COc1c(-c2ccco2)oc2ccccc2c1=O	-	-	-	-	-	-	.
COc1cccc(N2[C@@H](CC(C)=O)c3ccccc3S2(=O)=O)c1	-	-	-	-	-	-	.
SMILES	NPR1 activator	Neddylation inh	PfG6PD inh	GC-B act	APOBEC3A inh	APOBEC3G inh	PfGluPho conf	others
COc1ccc(C(C)=O)c(OCC(=O)NCCC2=CCCCC2)c1	-	-	65	-	.	.	-
NC1=CC(=O)C(=O)c2ccccc21	-	-	71.2	-	.	.	-
COCCCNC(=O)C[C@H]1C[C@@]2(C(=O)OC)C(=C[C@H](COCc3ccccc3)O[C@@H]2C)N(Cc2ccc3c(c2)OCO3)C1=O	-	.	.	-	.	.	.
Cc1cc(C)c2c(=O)n(CC(=O)Nc3ccc(Br)c(C)c3)sc2n1	-	-	112	-	.	.	80	Diaph ctr 10uM=-;Diaph ctr 30uM=-
O=C(CNC(=O)c1ccc(Br)cc1)NCC(=O)OCC(=O)c1ccc([N+](=O)[O-])cc1	-	-	67.0	-	-	-	57.5	Diaph ctr 10uM=-;Diaph ctr 30uM=-
O=S(=O)(c1ccccc1)N1CCN=C1SCc1c(F)cccc1Cl	-	-	105.9	-	-	-	-
C/C(=N\NC(=O)CSc1nnc(-c2ccccc2)n1-c1ccc(C)cc1)c1ccc(-c2ccccc2)cc1	-	.	.	-	.	.	.
O=C1CCCC(=O)C1C(c1ccc(Cl)cc1)C1C(=O)CCCC1=O	-	-	77	-	-	-	-
Cc1cc(C=C2C(=O)c3ccccc3C2=O)c(C)n1-c1cccc(C(=O)O)c1	-	-	60.6	-	-	-	-
COc1ccc(C2C(C(=O)Nc3ccc(F)cc3F)CCC(=O)N2c2ccc(OC)cc2)cc1 (stereo unspecified)	-	.	.	-	.	.	.
O=C(Nc1nnc(S(=O)(=O)N2CCCCC2)s1)c1cccc(Br)c1	.	-	99.7	.	-	-	60.7	Diaph ctr 10uM=69.4;Diaph ctr 30uM=-
CCCOc1ccc2oc(=O)c3c(c2c1)CCCN3C(=O)CN(C)Cc1ccccc1	-	-	78	-	-	-	-
O=C(c1sccc1Cl)N1CCC(n2nnc3ncccc32)CC1	-	.	.	-	.	.	.
COc1ccc(CCn2c(NN=C3CCCCC3)nc3c2c(=O)[nH]c(=O)n3C)cc1	.	-	106.3	.	-	-	80.9	Diaph ctr 10uM=-;Diaph ctr 30uM=-
CCCCN1C(=O)/C(=C2\SC(N3CCCCC3)=NC2=O)c2ccccc21	-	-	65	-	-	-	-
O=C(c1ccccc1)N1CC[C@H]2[C@H](CCCN2Cc2ccccc2)C1	-	.	.	-	.	.	.
CC1(C)Cc2c(sc3c2c(=N)n(Cc2ccco2)c(=O)n3Cc2ccc(F)cc2)CO1	-	-	-	-	-	-	.
CC(=O)c1ccc(NC(=O)C(C)OC(=O)CCCN=C2NS(=O)(=O)c3ccccc32)cc1 (stereo unspecified)	-	-	-	-	-	-	.
CCCC[n+]1ccn(-c2nc3ccccc3nc2[N-]S(=O)(=O)c2ccc(C)cc2)c1	-	-	-	-	-	-	.
COc1ccc(OC)c(S(=O)(=O)NCC2CCN(C(=O)C(=O)c3cc4ccccc4o3)CC2)c1	-	.	.	-	.	.	.
CCCC(=O)Nc1nn(C)c2nc3cc(C)ccc3cc12	.	.	.	.	-	-	.
COc1ccc(NC(=O)CCNS(=O)(=O)c2ccc(NC(C)=O)cc2)cc1Cl	-	-	-	-	-	-	.
CC(Sc1ccc(S(=O)(=O)N2CCOCC2)cn1)c1ccccc1Cl (stereo unspecified)	-	-	-	-	-	-	-
Cc1ccc(-c2ccc(C(=O)NCc3ccc(Cl)cc3)o2)c2ccccc12	-	-	60.9	-	-	-	-
Cc1cc(C)c(NS(=O)(=O)c2cccc3cccnc23)c(C)c1	-	-	-	-	-	-	-
